In PubChem BioAssay (NCI):
This is part of a sample that, as a whole, favours compounds with a hit. Of some 79,000 tested, about 15% had one in any assay. Active and inactive are the calls of the source. No stated cut-off is given here; in the data, active means growth inhibition above about 70%; inactive means the rest.

Columns and labels:
[1] = NCI Yeast Anticancer Drug Screen. Data for the mlh1 strain (AID 171);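 further: 0% = growth of vehicle-treated control cultures of the same strain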; settings: S. cerevisiae mlh1 strain growth inhibition, stronger effect = higher value
Procedure, shortened: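 Growth of the mutant yeast strain after compound exposure, expressed as inhibition relative to vehicle-only controls.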

[2] = NCI Yeast Anticancer Drug Screen. Data for the sgs1 strain (AID 173);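 further: 0% = growth of vehicle-only control cultures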; settings: S. cerevisiae sgs1 mutant, stronger effect = higher value
Procedure, shortened: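 Growth of a yeast strain bearing a defined genetic alteration is measured after compound treatment. Inhibition is expressed relative to vehicle-only controls.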

[3] = NCI Yeast Anticancer Drug Screen. Data for the mlh1 rad18 strain (AID 175); settings: S. cerevisiae mlh1 rad18 strain growth inhibition, stronger effect = higher value
Procedure, shortened: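 Read-out is yeast growth inhibition, calculated against vehicle-only controls. The compound was applied to a strain engineered with DNA damage repair alterations.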

[4] = NCI Yeast Anticancer Drug Screen. Data for the rad18 strain (AID 177); settings: S. cerevisiae rad18 mutant growth inhibition, stronger effect = higher value
Procedure, shortened: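 Growth of the mutant yeast strain after compound exposure, normalised to vehicle-only cultures.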

[5] = NCI Yeast Anticancer Drug Screen. Data for the rad52 strain (AID 147);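 further: 0% = growth of vehicle-treated control cultures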; settings: S. cerevisiae rad52 mutant growth inhibition, stronger effect = higher value
Procedure, shortened: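 Compounds are applied to a genetically defined yeast strain lacking normal DNA damage repair, and inhibition of growth is expressed relative to cultures given vehicle only.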

[6] = NCI Yeast Anticancer Drug Screen. Data for the wt1 strain (AID 149);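 further: 0% = growth of vehicle-treated wt1 cultures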; settings: S. cerevisiae wt1 strain (SPY 50644) growth inhibition, stronger effect = higher value
Procedure, shortened: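 The wt1 strain was treated with compounds, and growth was compared with vehicle-treated cultures to give inhibition.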

[7] = NCI Yeast Anticancer Drug Screen. Data for the rad50EPP+ strain (AID 151);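 further: 0% = growth of vehicle-treated control cultures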; settings: S. cerevisiae rad50 mutant strain, stronger effect = higher value
Procedure, shortened: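 Compounds were applied to the rad50EPP+ yeast strain, which bears a defined DNA repair alteration, and growth inhibition was determined relative to vehicle-treated cultures.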

[8] = NCI Yeast Anticancer Drug Screen. Data for the mgt1 strain (AID 153); settings: S. cerevisiae mgt1 mutant growth inhibition, stronger effect = higher value
Procedure, shortened: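 Strain: mgt1 yeast, one of a set carrying defined DNA damage repair or cell cycle control alterations. Compound-treated growth compared with vehicle.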

[9] = NCI Yeast Anticancer Drug Screen. Data for the rad50 strain (AID 155);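 further: 0% = growth of vehicle-only cultures of the same strain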; settings: S. cerevisiae rad50 strain growth inhibition, stronger effect = higher value
Procedure, shortened: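 Cells are treated with compound, grown, and their growth is then scored against vehicle-only cultures of the same repair-deficient yeast strain.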

[10] = NCI Yeast Anticancer Drug Screen. Data for the mec2-1 strain (AID 157); settings: S. cerevisiae mec2-1 strain, stronger effect = higher value
Procedure, shortened: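 Strain: mec2-1 (DNA repair/cell cycle alteration). Compound exposure, then growth measured; inhibition expressed relative to vehicle.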

[11] = NCI Yeast Anticancer Drug Screen. Data for the rad14 strain (AID 159);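 further: 0% = growth of vehicle-treated control cultures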; settings: S. cerevisiae rad14 strain growth inhibition, stronger effect = higher value
Procedure, shortened: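 Readout: yeast growth inhibition, referenced to vehicle-only cultures. Strain bears a defined alteration in DNA damage repair.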

[12] = NCI Yeast Anticancer Drug Screen. Data for the sgs1 mgt1 strain (AID 161);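 further: 0% = growth of cultures given vehicle only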; settings: S. cerevisiae sgs1 mgt1 strain, stronger effect = higher value
Procedure, shortened: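 Mutant yeast exposed to compound; growth scored against vehicle-only wells.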

[13] = NCI Yeast Anticancer Drug Screen. Data for the cln2 rad14 strain (AID 165);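 further: 0% = growth equal to vehicle treated cultures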; settings: S. cerevisiae cln2 rad14 strain, stronger effect = higher value
Procedure, shortened: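 Compounds are applied to the cln2 rad14 yeast strain, and growth is then compared with that of vehicle-treated cultures to give inhibition.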

[14] = NCI Yeast Anticancer Drug Screen. Data for the bub3 strain (AID 167); settings: S. cerevisiae bub3 mutant strain, stronger effect = higher value
Procedure, shortened: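 Part of a panel of yeast mutants defective in DNA damage repair or cell cycle regulation. Each strain is grown with compound, and inhibition is calculated relative to solvent-treated cultures.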

[15] = NCI Yeast Anticancer Drug Screen. Data for the wt2 strain (AID 169);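 further: 0% = growth of vehicle-treated yeast cultures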; settings: S. cerevisiae wt2 strain growth inhibition, stronger effect = higher value
Procedure, shortened: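 This strain belongs to a panel of yeast strains with defined genetic alterations in DNA damage repair or cell cycle control. Compounds are applied, and growth inhibition is measured against vehicle-treated cultures.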

[16] = at 5.0 µM (retest, dose inferred, filed as 0.5)
[17] = at 50.0 µM (retest, dose inferred, filed as 5.0)

Measured: growth inhibition

C=C(C(=O)OC)N1C(=O)CC(C)C1=O (centres undefined)
active: [1]; at 100.0 µM 80% | [3]; [17] 96% | [4]; at 100.0 µM 75%
inactive: [1]; at 1.2 µM 2% | [1]; at 3.7 µM 4% | [1]; at 11.0 µM 6% | [1]; at 33.0 µM 42% | [2]; at 1.2 µM 0% | [2]; at 3.7 µM 12% | [2]; at 11.0 µM 21% | [2]; at 33.0 µM 40% | [2]; at 100.0 µM 67% | [3]; [16] 57% | [3]; at 50.0 µM 67.5% | [4]; at 1.2 µM -5% | [4]; at 3.7 µM 7% | [4]; at 11.0 µM 17% | [4]; at 33.0 µM 32%

CCCCN(CCCC)c1ccc(N=Nc2ccc(S(=O)(=O)O)cc2)cc1
inactive: [5]; at 1.2 µM 21% | [5]; at 3.7 µM 48% | [5]; at 11.0 µM 40% | [6]; at 1.2 µM -9% | [6]; at 3.7 µM 2% | [6]; at 11.0 µM 33% | [7]; at 1.2 µM 10% | [7]; at 3.7 µM 8% | [7]; at 11.0 µM 48% | [8]; at 1.2 µM 19% | [8]; at 3.7 µM 39% | [9]; at 1.2 µM 16% | [9]; at 3.7 µM 14% | [9]; [16] 63% | [9]; at 11.0 µM 38% | [10]; at 1.2 µM 32% | [10]; at 3.7 µM 43% | [10]; [16] 52% | [11]; at 1.2 µM -5% | [11]; at 3.7 µM 8% | [11]; at 11.0 µM 38% | [12]; [16] -48% | [13]; [16] 20% | [14]; at 1.2 µM 34% | [14]; at 3.7 µM 55% | [14]; [16] -2% | [15]; at 1.2 µM -7% | [15]; at 3.7 µM 39% | [1]; at 1.2 µM 1% | [1]; at 3.7 µM 18% | [2]; at 1.2 µM 30% | [2]; at 3.7 µM 53% | [3]; [16] 51% | [4]; at 1.2 µM -18% | [4]; at 3.7 µM 0% | [4]; at 11.0 µM 8%
active: [5]; at 33.0 µM 89% | [5]; at 100.0 µM 90% | [6]; at 33.0 µM 97% | [6]; at 100.0 µM 97% | [7]; at 33.0 µM 84% | [7]; at 100.0 µM 87% | [8]; at 11.0 µM 92% | [8]; at 33.0 µM 97% | [8]; at 100.0 µM 97% | [9]; at 33.0 µM 92% | [9]; [17] 99% | [9]; at 50.0 µM 87.7% | [9]; at 100.0 µM 93% | [10]; at 11.0 µM 77% | [10]; at 33.0 µM 97% | [10]; [17] 98% | [10]; at 50.0 µM 90.7% | [10]; at 100.0 µM 97% | [11]; at 33.0 µM 97% | [11]; at 100.0 µM 97% | [12]; [17] 98% | [12]; at 50.0 µM 91.7% | [13]; [17] 98% | [13]; at 50.0 µM 88.7% | [14]; at 11.0 µM 71% | [14]; at 33.0 µM 94% | [14]; [17] 96% | [14]; at 50.0 µM 89.8% | [14]; at 100.0 µM 95% | [15]; at 11.0 µM 89% | [15]; at 33.0 µM 97% | [15]; at 100.0 µM 97% | [1]; at 11.0 µM 82% | [1]; at 33.0 µM 94% | [1]; at 100.0 µM 94% | [2]; at 11.0 µM 90% | [2]; at 33.0 µM 94% | [2]; at 100.0 µM 94% | [3]; [17] 99% | [3]; at 50.0 µM 88.2% | [4]; at 33.0 µM 90% | [4]; at 100.0 µM 92%

O=C(O)C(=Cc1ccc(-c2ccccc2)cc1)C(=O)O
inactive: [5]; at 1.2 µM 6% | [5]; at 3.7 µM 10% | [5]; at 11.0 µM 24% | [5]; at 33.0 µM 50% | [6]; at 1.2 µM 2% | [6]; at 3.7 µM 4% | [6]; at 11.0 µM 16% | [6]; at 33.0 µM 55% | [7]; at 1.2 µM -1% | [7]; at 3.7 µM -1% | [7]; at 11.0 µM -1% | [7]; at 33.0 µM 6% | [7]; at 100.0 µM 25% | [8]; at 1.2 µM 2% | [8]; at 3.7 µM 4% | [8]; at 11.0 µM 22% | [8]; at 33.0 µM 58% | [9]; at 1.2 µM 0% | [9]; at 3.7 µM -5% | [9]; [16] 2% | [9]; at 11.0 µM 11% | [9]; at 33.0 µM 54% | [9]; [17] 23% | [9]; at 50.0 µM 60.1% | [10]; at 1.2 µM 4% | [10]; at 3.7 µM 7% | [10]; [16] -7% | [10]; at 11.0 µM 30% | [10]; at 33.0 µM 60% | [10]; [17] 63% | [10]; at 50.0 µM 46.5% | [11]; at 1.2 µM 5% | [11]; at 3.7 µM 8% | [11]; at 11.0 µM 17% | [11]; at 33.0 µM 46% | [12]; [16] 4% | [12]; [17] 24% | [12]; at 50.0 µM 31.5% | [13]; [16] 46% | [13]; [17] 27% | [13]; at 50.0 µM 23.7% | [14]; at 1.2 µM 1% | [14]; at 3.7 µM 1% | [14]; [16] -10% | [14]; at 11.0 µM 24% | [14]; [17] 43% | [15]; at 1.2 µM 0% | [15]; at 3.7 µM 3% | [15]; at 11.0 µM 17% | [15]; at 33.0 µM 61% | [2]; at 1.2 µM 3% | [2]; at 3.7 µM 7% | [2]; at 11.0 µM 26% | [3]; [16] -2% | [3]; [17] 19% | [4]; at 1.2 µM 3% | [4]; at 3.7 µM 7% | [4]; at 11.0 µM 20%
active: [5]; at 100.0 µM 87% | [6]; at 100.0 µM 88% | [8]; at 100.0 µM 90% | [9]; at 100.0 µM 88% | [10]; at 100.0 µM 92% | [11]; at 100.0 µM 90% | [14]; at 33.0 µM 72% | [14]; at 50.0 µM 71.8% | [14]; at 100.0 µM 93% | [15]; at 100.0 µM 89% | [2]; at 33.0 µM 72% | [2]; at 100.0 µM 92% | [3]; at 50.0 µM 70.9% | [4]; at 33.0 µM 70% | [4]; at 100.0 µM 91%
